Data from PubChem BioAssay.
Active and inactive are the calls of the source. Unless noted, no rule for the calls is given here.

Tests used:
[1] = tested on: XIP peptide (Xip251-270) binding; assay: XIP fragment 251-270 binding compounds – biochemical, small-molecule microarray, fluorescence 635/667 nm, 0.1 µg/mL protein, primary screen (AID 1182); conditions: fluorescent protein binding, 635 nm, higher = more signal, called active from +8 up or from −8 down
XIP peptide (Xip251-270) = assay: compounds binding XIP fragment 251-270 – biochemical, small-molecule microarray, fluorescence 635/667 nm, 0.5 µg/mL protein, primary screen (AID 1183); conditions: fluorescence 635 nm, higher = more signal
[2] = blood-stage malaria parasite viability loss – strain 3D7, DAPI fluorescence, 100 nL, primary screen (AID 1184);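 also: parasites grown inside human red blood cells in medium with human serum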; conditions: P. falciparum 3D7 growth, 3 d, higher = more signal
[3] = target: Homeobox protein Hox-A13 (Mus musculus) (UniProt Q62424); assay: disruptors of Hoxa13 oligonucleotide interaction – biochemical, fluorescence polarization, labeled oligonucleotide, primary screen (AID 1185); conditions: Hoxa13:DNA binding, 15 min, higher = more signal, called active from +8 up or from −8 down
Sequence of Homeobox protein Hox-A13 (Mus musculus) (Q62424 whole entry, looked up): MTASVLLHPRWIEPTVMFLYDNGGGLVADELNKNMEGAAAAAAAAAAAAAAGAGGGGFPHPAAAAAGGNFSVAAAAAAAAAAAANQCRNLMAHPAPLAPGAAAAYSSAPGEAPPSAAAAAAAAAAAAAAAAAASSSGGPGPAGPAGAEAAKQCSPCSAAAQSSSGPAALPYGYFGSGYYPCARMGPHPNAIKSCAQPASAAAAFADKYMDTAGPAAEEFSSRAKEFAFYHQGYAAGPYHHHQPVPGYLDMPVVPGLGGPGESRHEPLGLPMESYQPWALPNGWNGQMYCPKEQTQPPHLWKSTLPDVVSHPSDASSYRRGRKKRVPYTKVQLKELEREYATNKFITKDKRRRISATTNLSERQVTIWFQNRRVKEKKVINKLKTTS

[4] = blockers of DNA damage checkpoint Chk1 activation – imaging, HeLa, hydroxyurea, phospho-Chk1 antibody, percent positive cells, primary screen (AID 1186); conditions: hydroxyurea-induced phospho-Chk1 immunofluorescence imaging, higher = more signal
[5] = blockers of DNA damage checkpoint Chk1 activation – imaging, HeLa, hydroxyurea, phospho-Chk1 nuclear intensity, primary screen (AID 1187); conditions: hydroxyurea-induced phospho-Chk1 immunofluorescence imaging, higher = more signal

Row | Compound | composite z-score [1] | composite z-score (XIP peptide (Xip251-270)) | z-score [2] | z-score [3] | z-score [4] | z-score [5]
1 | Cc1ccc(S[C@]2(C(=O)NCc3ccccc3)CC(=O)N(Cc3cc(C(F)(F)F)cc(C(F)(F)F)c3)[C@@H]2c2ccc(CO)cc2I)cc1 | 1.16 (inactive) | -0.474 | -0.261 | -1.82 (inactive) | 0.0563 (inactive) | 0.249 (inactive)
2 | COC(=O)[C@@]1(Cc2ccc(F)cc2)[C@H]2c3cc(C(=O)N4CCCC4)n(CC4CC4)c3C[C@H]2CN1C(=O)c1ccccc1 | 1.84 (inactive) | 0.245 | -1.36 | -4.69 (inactive) | 0.396 (inactive) | 0.0021 (inactive)
3 | CCOC(=O)C1=C[C@@H](C(C)(C)C)N(S(=O)(=O)c2ccc(C)cc2)[C@H]1c1cccc(Cl)c1 | -0.248 (inactive) | 0.765 | -2.08 | 0.0204 (inactive) | 0.347 (inactive) | -0.136 (inactive)
4 | CCCCCN1CC=CC23O[C@@H]4C=CCOC(=O)[C@@H]4[C@H]2C(=O)N(CCO)[C@@H]3C1=O (some centres undefined) | 0.647 (inactive) | -0.311 | 1.34 | -3.88 (inactive) | -0.542 (inactive) | -0.562 (inactive)
5 | CC(C)[C@H]1NC(=O)[C@@]23C(=O)N[C@@H](Cc4ccccc4)C2[C@H](C)[C@@]2(C)O[C@H]2C3/C=C/CCC/C=C/CNC(=O)[C@H](Cc2ccccc2)NC1=O (some centres undefined) | 0.621 (inactive) | 0.741 | -1.83 | -6.22 (inactive) | -0.165 (inactive) | -0.0036 (inactive)
6 | O=C1C2C=CC(C(O)c3ccc(I)cc3)N(Nc3ccccc3)C2C(=O)N1c1ccccc1 (centres undefined) | 0.393 (inactive) | 0.702 | 0.83 | -2.67 (inactive) | -0.007 (inactive) | -1.05 (inactive)
7 | NCCCCCNC(=O)[C@@H]1C[C@@H]2C(=O)N3CCC[C@H]3C(=O)N2[C@@H]1c1ccc(O)cc1 | 0.0353 (inactive) | 0.0129 | 0.0766 | -1.74 (inactive) | 0.299 (inactive) | 0.235 (inactive)
8 | COC(=O)[C@@]1(Cc2ccccc2)[C@H]2c3cc(C(=O)N(C)C)n(CCn4cc([N+](=O)[O-])nc4C)c3C[C@H]2CN1C(=O)c1ccccc1 | 0.731 (inactive) | 0.83 | 0.391 | -1.73 (inactive) | -0.3 (inactive) | -0.424 (inactive)
9 | O=C(O)[C@H]1C[C@H]2C(=O)N[C@@H](Cc3ccccc3)C(=O)N2[C@H]1c1cccc(OCCO)c1 | -0.0627 (inactive) | 0.152 | -0.74 | -1.74 (inactive) | 0.464 (inactive) | 0.48 (inactive)
10 | COc1ccc([Si](C)(C)[C@@H]2[C@@H](CC(=O)N3Cc4ccccc4C[C@H]3CO)O[C@]3(C(=O)N(Cc4ccc(N5CCC5=O)cc4)c4ccccc43)[C@H]2C)cc1 | 1.08 (inactive) | 0.682 | -2.64 | -0.855 (inactive) | -0.169 (inactive) | 0.14 (inactive)
11 | C=CCN1C(=O)[C@@]2(O[C@@H](CCO)[C@H]([Si](C)(C)c3ccc(OC)cc3)[C@H]2C)c2cc(N3CCOC3=O)ccc21 | 0.341 (inactive) | 0.68 | -2.39 | -5.97 (inactive) | -0.0674 (inactive) | 0.0448 (inactive)
12 | COCCOC(=O)N1C(=O)[C@@]2(c3cc(C#CCCO)ccc31)[C@H](C(N)=O)[C@H]1C(=O)O[C@H](c3ccccc3)[C@H](c3ccccc3)N1[C@@H]2c1ccc(OCCO)cc1 | 1.56 (inactive) | 0.769 | -0.624 | -1.24 (inactive) | 0.0923 (inactive) | -0.0574 (inactive)
13 | COc1cc(NN2C(C(O)c3cc(OC)c(OC)c(OC)c3)C=CC3C(=O)N(c4ccccc4)C(=O)C32)cc(OC)c1OC (centres undefined) | 0.692 (inactive) | 0.552 | -0.732 | -4.86 (inactive) | 1.06 (inactive) | 0.889 (inactive)
14 | CCCCC(=O)N(CCN1CCOCC1)[C@@H]1CC(C(=O)NCCO)=C[C@H](Oc2c(I)cc(CO)cc2OC)[C@H]1O | 0.763 (inactive) | 0.918 | -0.0342 | -4.26 (inactive) | -0.686 (inactive) | -0.31 (inactive)
15 | COCC1=C2[C@@H](CCc3ccccc3)OB(O)C[C@@H]2[C@@H]2C(=O)N(C)C(=O)[C@@H]2C1 | 0.0872 (inactive) | 0.763 | 1.22 | -7.72 (inactive) | 0.684 (inactive) | 1.24 (inactive)
16 | [N-]=[N+]=NCc1ccccc1[C@H]1OC(c2ccc(OCCCO)cc2)=N[C@@]1(Cc1ccccc1)C(=O)NCCN1CCOCC1 | 0.0723 (inactive) | 0.816 | -2.28 | -0.974 (inactive) | -0.0389 (inactive) | 0.306 (inactive)
17 | CCOC(=O)C[C@H]1[C@H](OC(=O)c2ccc(-c3ccccc3)cc2)[C@@H](NC(=O)CC(C)C)c2cc(OCCCO)ccc2N1C(=O)c1ccccc1 | 0.22 (inactive) | -0.0545 | -0.419 | -3.33 (inactive) | -0.228 (inactive) | -0.0761 (inactive)

Row | Compound | composite z-score [1] | composite z-score (XIP peptide (Xip251-270)) | z-score [2] | z-score [3] | z-score [4] | z-score [5]
18 | CCOC(=O)C[C@H]1[C@H](OC(=O)c2ccc(-c3ccccc3)cc2)[C@@H](NC(=O)Cc2ccc(OC)cc2)c2cc(OCCCO)ccc2N1C(=O)Cc1ccc(OC)cc1 | 0.0878 (inactive) | -0.015 | -1.18 | -1.32 (inactive) | -0.366 (inactive) | 0.0566 (inactive)
19 | COC(=O)[C@@]1(Cc2ccccc2)[C@H]2c3cc(C(=O)N4CCCC4)n(CCSCCO)c3C[C@H]2CN1C(=O)c1ccccc1 | 0.343 (inactive) | 0.752 | -1.7 | -5.06 (inactive) | 1.45 (inactive) | 0.501 (inactive)
20 | NC(=O)[C@H]1[C@@H]2C(=O)O[C@@H](c3ccccc3)[C@@H](c3ccccc3)N2[C@@H](c2ccc(O)cc2)[C@]12C(=O)Nc1ccccc12 | -0.367 (inactive) | -0.764 | 0.428 | -5.09 (inactive) | -0.154 (inactive) | -0.112 (inactive)
21 | C[C@]1(C(=O)NCC(F)(F)F)c2ccccc2C(=O)N(Cc2ccccc2)[C@H]1c1ccc(CO)cc1 | 0.636 (inactive) | -0.0904 | 0.169 | -4.07 (inactive) | -0.301 (inactive) | -0.232 (inactive)
22 | COCCOC(=O)N1C(=O)[C@@]2(c3ccccc31)[C@H](c1ccccc1OCCO)N1[C@H](c3ccccc3)[C@H](c3ccccc3)OC(=O)[C@H]1[C@@H]2C(N)=O | 2.37 (inactive) | 0.784 | -0.946 | -4.81 (inactive) | 0.0327 (inactive) | 0.12 (inactive)
23 | [N-]=[N+]=NCc1ccccc1[C@H]1OC(c2ccc(OCCCO)cc2)=N[C@@]1(CCS(=O)(=O)c1ccccc1)C(=O)NCc1ccccc1 | -0.165 (inactive) | 0.68 | -2.28 | -0.495 (inactive) | -0.189 (inactive) | 0.283 (inactive)
24 | Cc1ccc(S[C@]2(C(=O)NC(C)C)CC(=O)N(Cc3ccccc3Cl)[C@@H]2c2ccc(CO)cc2)cc1 | 0.73 (inactive) | -0.11 | -1.49 | -3.73 (inactive) | -0.0383 (inactive) | -0.0912 (inactive)
25 | O=C(CS)NCCCCCNC(=O)[C@@H]1C[C@@H]2C(=O)N[C@@H](Cc3ccccc3)C(=O)N2[C@@H]1c1cccc(OCCO)c1 | 0.74 (inactive) | 0.77 | -0.0054 | -2.89 (inactive) | 0.341 (inactive) | 0.581 (inactive)
26 | CCOC(=O)C1=CC[C@@H](c2ccccc2)N(S(=O)(=O)c2ccc(C)cc2)[C@H]1C=Cc1ccccc1 | 0.0537 (inactive) | 0.749 | -2.01 | 1.66 (inactive) | -0.511 (inactive) | -0.645 (inactive)
27 | COc1cc(NN2C(C(O)c3ccccc3)C=CC3C(=O)N(C)C(=O)C32)cc(OC)c1OC (centres undefined) | 0.561 (inactive) | 0.346 | -0.312 | -3.23 (inactive) | -0.36 (inactive) | -0.516 (inactive)
28 | CC(C)C[C@@H]1NC(=O)CNC(=O)[C@@]23C(=O)N[C@@H](Cc4ccccc4)C2[C@H](C)[C@@]2(C)O[C@H]2C3/C=C/C/C=C\CNC1=O (some centres undefined) | 0.408 (inactive) | 0.767 | 0.0276 | -6.42 (inactive) | -0.284 (inactive) | 0.0034 (inactive)
29 | CC(C)CCC[C@@H](C)[C@H]1CC[C@@]2(C)C3=C(CC[C@]12C)[C@@]1(C)CC[C@H](OC(=O)c2ccccc2)C(C)(C)C1CC3 (some centres undefined) | 0.276 (inactive) | 0.0627 | -0.544 | -1 (inactive) | -0.531 (inactive) | -0.299 (inactive)
30 | COCCOC(=O)N1C(=O)[C@@]2(c3cc(C#Cc4ccc(OC)cc4)ccc31)[C@H](C(=O)NC[C@H](O)c1ccccc1)[C@H]1C(=O)O[C@H](c3ccccc3)[C@H](c3ccccc3)N1[C@@H]2c1ccc(OCCO)cc1 | 0.271 (inactive) | 0.591 | -2.17 | 1.56 (inactive) | 0.0092 (inactive) | 0.117 (inactive)
31 | CN1C=C(C(=O)OCCS(C)(=O)=O)C(C(=O)OCCS(C)(=O)=O)=CC(c2ccc(CO)cc2)=CC1c1cccs1 (centres undefined) | 0.514 (inactive) | 0.496 | -2.58 | -5.46 (inactive) | -0.163 (inactive) | -0.265 (inactive)
32 | C[C@@H]1ON(c2ccc(I)cc2)[C@H](c2ccc(OC(=O)OC(C)(C)C)cc2)[C@H]1C(=O)N1C(=O)OC[C@H]1Cc1ccccc1 | 0.589 (inactive) | 0.515 | -2.13 | -0.866 (inactive) | -1.08 (inactive) | -0.859 (inactive)
33 | COC(=O)[C@@]1(Cc2ccc(F)cc2)[C@H]2c3cc(C(=O)N(C)C)n(Cc4ccc(O)c(OC)c4)c3C[C@H]2CN1C(=O)c1ccccc1 | 0.0137 (inactive) | 0.744 | -1.76 | -6.34 (inactive) | -0.156 (inactive) | -0.131 (inactive)
34 | COCCOC(=O)N1C(=O)[C@@]2(c3cc(C#CCCO)ccc31)[C@H](C(=O)N1CCCCCCC1)[C@H]1C(=O)O[C@H](c3ccccc3)[C@H](c3ccccc3)N1[C@@H]2c1ccccc1OCCO | 0.867 (inactive) | 0.6 | -2.18 | 3.5 (inactive) | 0.204 (inactive) | 0.606 (inactive)
